Compound activity deposited in PubChem BioAssay by Broad Institute.
These entries were drawn from the full list.
aSyn 5UTR act: Activators working through SNCA 5'UTR binding (MLPCN) | actives 7.1% (n = 300,000) | alpha-synuclein 5'UTR reporter, activators screen | activity score, % (tested at 7.5 µM), hits read low | AID 1814; in the data active means activity score below about -60%
Numbers stand for hits.

For O=C(O)c1ccccc1C(=O)Nc1ccc(Oc2cccc3ccccc23)cc1 the results were aSyn 5UTR act inactive.
CC(=Nc1cccc(C)c1)c1sc2ccccc2c1O was read as aSyn 5UTR act -215.0.
Screening CN(c1cccc(NC(=O)COc2ccc(Cl)cc2Cl)c1)S(C)(=O)=O returned aSyn 5UTR act -131.
O=C(NCc1cccs1)c1noc2c1CCCCC2 was read as aSyn 5UTR act -143.8.
For Cc1ccc(-c2n[nH]c(Cc3ccccc3)n2)cc1 the results were aSyn 5UTR act -126.
`O=C(C#Cc1ccccc1)Nc1ccc(F)cc1` gave aSyn 5UTR act -195.0.
For O=C(Nc1ccc2nn(-c3ccc(F)cc3)nc2c1)c1cccnc1 the results were aSyn 5UTR act -94.
`O=Nc1c(-c2ccccc2)cc2ccccn12` gave aSyn 5UTR act -211.2.
`CCC1CCCCN1C(=O)CSc1nnc(-c2ccc(Cl)s2)o1` (configuration not stated) gave aSyn 5UTR act -62.
Screening N#Cc1ccccc1OCC(=O)NC(=O)NCc1ccco1 returned aSyn 5UTR act -83.
O=C(/C=C/c1cccs1)NCc1ccccc1 was read as aSyn 5UTR act -110.
`COc1ccccc1NC(=O)CSc1nnc(-c2ccccn2)o1` gave aSyn 5UTR act -65.9.
CN1CCN(c2nc(Nc3cccc(C(F)(F)F)c3)nc(N3CCOCC3)n2)CC1 was read as aSyn 5UTR act -69.
Screening COc1ccc(C2=NOC(COc3ccc4c(C)cc(=O)oc4c3)C2)c(OC)c1 (configuration not stated) returned aSyn 5UTR act inactive.
`CC(C)CC(=O)Nc1cccc(-c2cn3ccsc3n2)c1` gave aSyn 5UTR act -126.0.
CCCc1cnc(N2CCN(C(=S)NC)CC2)nc1 was read as aSyn 5UTR act -111.
`COc1ccc(-c2cc(=O)n(-c3nc4ccccc4[nH]3)[nH]2)cc1` gave aSyn 5UTR act -68.
For CCc1ccc2oc(-c3cccc(NC(=O)c4cccnc4)c3)nc2c1 the results were aSyn 5UTR act -167.
Screening CC(C)Oc1ccc(C(=O)Nc2ccc(C(F)(F)F)n(C)c2=O)cc1 returned aSyn 5UTR act -82.0.
CNC(=O)/C(C#N)=C/c1ccc(OCCOc2ccccc2)cc1 was read as aSyn 5UTR act -66.
Screening Cc1ccc(N/N=C/c2ccc(N3CCOCC3)cc2)cc1C returned aSyn 5UTR act -95.7.
`O=C(Nc1ccccc1)c1ccc2ccccc2n1` gave aSyn 5UTR act -178.0.
CC1(C(=O)N2CCN(Cc3ccccc3Cl)CC2)CC1(Cl)Cl (configuration not stated) was read as aSyn 5UTR act -71.
Screening O=C(Nc1ccccn1)c1ccc(C(=O)c2ccccc2)cc1 returned aSyn 5UTR act -108.
`CCCCOC(=O)Nc1nc2ccccc2s1` gave aSyn 5UTR act -252.
`CC(=O)c1ccc(N(C(=O)Cn2nnc3ccccc32)C(C(=O)NCc2ccccc2)c2ccccn2)cc1` (configuration not stated) gave aSyn 5UTR act -106.
For CCOC(=O)N1CCN(S(=O)(=O)c2ccc(C(=O)NNc3nc4ccc(Cl)cc4s3)cc2)CC1 the results were aSyn 5UTR act inactive.
`Cn1ccsc1=NC(=O)c1ccc(S(=O)(=O)C(F)F)cc1` gave aSyn 5UTR act -96.4.
Screening O=C(NC1CCCCC1)c1ccc(S(=O)(=O)c2ccccc2Cl)c([N+](=O)[O-])c1 returned aSyn 5UTR act -95.
For Cc1ccccc1OCC(=O)NC1=NCCS1 the results were aSyn 5UTR act -77.2.
`O=[N+]([O-])c1cc(O)c2ncccc2c1` gave aSyn 5UTR act inactive.
`CC(CC(=O)Nc1nc2ccccc2[nH]1)c1ccccc1` (configuration not stated) gave aSyn 5UTR act -188.5.
For Cc1cc(Br)ccc1-n1[nH]c(C)c(C=Nc2cccc3nsnc23)c1=O the results were aSyn 5UTR act -70.
C/C(NC(=O)c1ccccc1F)=C1\C(=O)C[C@@H]2[C@H]1C2(C)C was read as aSyn 5UTR act -174.
`Cc1ccc(C(=O)C2Oc3ccccc3C3CC(c4ccc(C)cc4)=NN23)cc1` (configuration not stated) gave aSyn 5UTR act -82.
Screening Cc1ccc2[nH]c(=O)c(C3C(C#N)=C(N)Oc4c3ccc3cccnc43)cc2c1 (configuration not stated) returned aSyn 5UTR act inactive.
`O=C(c1ccc(Cl)cc1)C(CN1CCCC1)c1ccccc1` (configuration not stated) gave aSyn 5UTR act -155.
C/C(=N\Nc1nc(-c2ccccn2)nc2ccccc12)c1ccc(F)cc1 was read as aSyn 5UTR act inactive.
O=C(Nc1ccccc1C(F)(F)F)c1ccc2nccnc2c1 was read as aSyn 5UTR act -89.0.
For COc1ccc(C(=O)/C=C(\C)Nc2ccc3c(c2)OCO3)cc1 the results were aSyn 5UTR act -169.5.
Cn1c(-c2cccs2)nc2ccccc21 was read as aSyn 5UTR act -93.
Screening Cc1cc(NC(=O)COc2ccccc2C)no1 returned aSyn 5UTR act -115.9.
For Cc1ccccc1N=C1NN=C(c2ccccc2F)CS1 the results were aSyn 5UTR act -171.
Screening Clc1ccc(CSc2ccc(-c3ccco3)nn2)cc1 returned aSyn 5UTR act -165.
`O=C(NCCc1ccccc1)c1ccc(Cl)c([N+](=O)[O-])c1` gave aSyn 5UTR act -98.9.
Screening Cc1nc2cc(-c3ccc(F)cc3)[nH]n2c(=O)c1C returned aSyn 5UTR act -129.
For O=c1c2cccc(Cl)c2nc2n1Cc1ccccc1-2 the results were aSyn 5UTR act -154.
Screening C=CCSc1n[nH]c(-c2ccc(OCCCC)cc2)n1 returned aSyn 5UTR act -89.
Screening S=C(Nc1ccccc1)N1CCCCCCC1 returned aSyn 5UTR act -88.
Screening Cc1cccc(NC(=O)c2cc(-c3ccc(C)s3)nc3ccccc23)n1 returned aSyn 5UTR act -93.
`CCOc1ccc2nc(NC(=S)N(C)C)sc2c1` gave aSyn 5UTR act -82.
O=c1c2ccccc2oc2ccc(Oc3ccccc3)cc12 was read as aSyn 5UTR act -122.5.
For CN1CCN(CC(=O)Nc2ccc(OCc3ccccc3)cc2)CC1 the results were aSyn 5UTR act -90.
`CCOc1ccc2nc(SCc3ccc(OC)cc3)sc2c1` gave aSyn 5UTR act -83.1.
COC(=O)C1=C(C)NC(C)=C(C(=O)OCC(C)C)C1c1ccccc1[N+](=O)[O-] (configuration not stated) was read as aSyn 5UTR act inactive.
Screening Cn1ncc([N+](=O)[O-])c1C(=O)Nc1ccc(-c2nc3ccccc3[nH]2)cc1 returned aSyn 5UTR act -159.
`CCOCCCNC(=O)c1ccc2c(c1)N=C(CC)c1cc(Br)ccc1S2` gave aSyn 5UTR act inactive.
`Cc1c(C(=O)Oc2cccc3ccccc23)cnn1-c1ccccc1` gave aSyn 5UTR act -65.
`Cc1c(NC(=O)c2cc(C3CC3)on2)c(=O)n(-c2ccccc2)n1C` gave aSyn 5UTR act -62.
CC(C)Oc1ccc(C(=O)NC(=S)N2CCOCC2)cc1 was read as aSyn 5UTR act -78.8.
`C/C(=N/OC(=O)CC(C)C)c1cc(-c2ccc(Cl)cc2)no1` gave aSyn 5UTR act -146.
Screening CC(C)=CC(=O)OCc1cc([N+](=O)[O-])cc2c1OCOC2 returned aSyn 5UTR act -110.
For CCN(CC)c1ccc(/C=C/c2cccc[n+]2C)c(OC)c1 the results were aSyn 5UTR act inactive.
For O=C(CSc1nnc(-c2ccc(O)cc2)o1)Nc1ccccc1 the results were aSyn 5UTR act -100.
`Cc1ccnc(NC(=O)C2CCN(S(=O)(=O)c3ccc(Cl)c(C(F)(F)F)c3)CC2)c1` gave aSyn 5UTR act -63.
Screening C[n+]1c2n(c3ccccc31)N=C(c1ccccc1)CS2 returned aSyn 5UTR act -68.
